# An excerpt weighted towards active compounds, which were near 9% of everything screened.
# BAZ2B block: blocks human BAZ2B; Q9UIF8; AlphaScreen BAZ2B-H3K14Ac peptide displacement; Potency, µM (highest dose often 114 µM), for inactives: top-dose activity change, negative = inhibition, usual class: inhibitors; 4.4% of 360,000 active; note: % is set by controls: 0 for no effect and ±100 for the full control effect; nearly all actives have a fitted effect of over 60% in size
# Target sequence (Q9UIF8 whole entry, looked up): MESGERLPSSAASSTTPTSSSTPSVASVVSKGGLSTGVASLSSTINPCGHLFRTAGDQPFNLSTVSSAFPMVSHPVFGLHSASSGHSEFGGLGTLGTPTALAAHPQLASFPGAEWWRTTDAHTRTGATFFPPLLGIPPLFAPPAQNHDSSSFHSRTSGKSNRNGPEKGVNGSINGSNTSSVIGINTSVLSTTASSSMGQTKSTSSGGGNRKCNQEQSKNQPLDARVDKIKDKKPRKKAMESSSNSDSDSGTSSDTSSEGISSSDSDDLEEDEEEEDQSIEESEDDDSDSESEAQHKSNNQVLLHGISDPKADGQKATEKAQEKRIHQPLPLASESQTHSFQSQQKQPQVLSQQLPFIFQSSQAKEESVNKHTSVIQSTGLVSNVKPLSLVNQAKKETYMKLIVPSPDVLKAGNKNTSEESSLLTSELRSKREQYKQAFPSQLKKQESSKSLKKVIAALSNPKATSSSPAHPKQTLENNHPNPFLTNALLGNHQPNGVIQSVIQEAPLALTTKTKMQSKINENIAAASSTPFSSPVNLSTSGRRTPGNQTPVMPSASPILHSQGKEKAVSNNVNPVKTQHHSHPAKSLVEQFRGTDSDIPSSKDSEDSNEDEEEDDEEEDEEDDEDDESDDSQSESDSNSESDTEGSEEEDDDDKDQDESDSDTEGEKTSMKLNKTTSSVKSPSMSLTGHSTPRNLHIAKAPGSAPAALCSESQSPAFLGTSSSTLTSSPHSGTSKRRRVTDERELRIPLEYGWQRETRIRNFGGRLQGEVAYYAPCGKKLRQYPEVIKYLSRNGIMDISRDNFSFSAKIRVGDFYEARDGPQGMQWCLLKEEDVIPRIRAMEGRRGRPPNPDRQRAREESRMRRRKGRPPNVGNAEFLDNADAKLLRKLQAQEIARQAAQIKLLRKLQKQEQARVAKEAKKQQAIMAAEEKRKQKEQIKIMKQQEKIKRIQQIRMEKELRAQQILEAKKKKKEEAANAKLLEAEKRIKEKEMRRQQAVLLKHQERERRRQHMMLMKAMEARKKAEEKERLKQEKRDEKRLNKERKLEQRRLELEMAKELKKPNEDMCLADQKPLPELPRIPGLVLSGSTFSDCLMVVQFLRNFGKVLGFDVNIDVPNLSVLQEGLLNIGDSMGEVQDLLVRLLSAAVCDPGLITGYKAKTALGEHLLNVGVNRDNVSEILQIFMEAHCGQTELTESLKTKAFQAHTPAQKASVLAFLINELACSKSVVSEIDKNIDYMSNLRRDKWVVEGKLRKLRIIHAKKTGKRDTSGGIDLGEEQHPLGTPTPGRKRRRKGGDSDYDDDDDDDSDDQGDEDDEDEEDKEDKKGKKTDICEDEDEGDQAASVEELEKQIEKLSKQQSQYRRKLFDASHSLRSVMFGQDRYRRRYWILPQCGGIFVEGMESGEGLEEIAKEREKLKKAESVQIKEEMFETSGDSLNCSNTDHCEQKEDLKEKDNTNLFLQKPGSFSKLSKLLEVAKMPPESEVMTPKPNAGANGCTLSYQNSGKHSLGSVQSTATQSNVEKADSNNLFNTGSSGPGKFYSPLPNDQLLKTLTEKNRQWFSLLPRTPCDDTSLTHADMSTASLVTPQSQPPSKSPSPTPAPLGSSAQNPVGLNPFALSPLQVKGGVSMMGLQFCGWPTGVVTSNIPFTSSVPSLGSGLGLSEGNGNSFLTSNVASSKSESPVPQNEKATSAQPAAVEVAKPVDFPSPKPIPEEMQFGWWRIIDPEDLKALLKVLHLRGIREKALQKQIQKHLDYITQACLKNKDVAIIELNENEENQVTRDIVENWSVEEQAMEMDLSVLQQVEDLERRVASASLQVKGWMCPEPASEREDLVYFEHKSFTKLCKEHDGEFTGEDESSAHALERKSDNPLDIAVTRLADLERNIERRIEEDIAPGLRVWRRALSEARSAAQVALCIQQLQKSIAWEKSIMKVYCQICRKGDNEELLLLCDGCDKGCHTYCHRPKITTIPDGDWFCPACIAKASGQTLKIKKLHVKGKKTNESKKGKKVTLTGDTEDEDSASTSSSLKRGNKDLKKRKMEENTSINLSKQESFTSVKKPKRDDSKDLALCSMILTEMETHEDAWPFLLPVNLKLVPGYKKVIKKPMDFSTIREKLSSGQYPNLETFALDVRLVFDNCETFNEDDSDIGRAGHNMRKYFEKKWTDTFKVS
#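 Inhibition is scored as reduced AlphaScreen emission. The BAZ2B/b-H3(5-23)K14Ac complex (50 nM each) in PBS pH 7.4, 0.01% Tween-20 meets compound (up to 110 uM) for 30 min at RT before bead addition.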
# ALOX12 inh: ALOX12 (human) lipoxygenase inhibition. 1.1% of 580,000 active. purified 12hLO, xylenol orange hydroperoxide absorbance. Potency, µM (doses to about 108 µM), without a hit: at the highest dose activity change, negative = inhibition, hits mostly inhibitors. P18054; note: % is set by controls: 0 for no effect and ±100 for the full control effect
#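 Purified human 12hLO (150 nM final) in 25 mM Hepes, 0.01% Triton X-100, pH 7.0 was preincubated 15 min at room temperature with compound. Then 40 uM arachidonic acid was added, 30 min. Hydroperoxide was read by Fe-XO absorbance ratio 573/405 nm.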
# G9a block: G9a (human) methyltransferase inhibition; Potency, µM (highest dose often 102 µM), without a hit: at the top dose activity, negative = inhibition, actives largely listed as inhibitors; 8.8% of 350,000 active; AID 504332; Q96KQ7; G9a H3K9 monomethylation, AlphaScreen, 2 h; note: % is set by controls: 0 for no effect and ±100 for the full control effect; nearly all actives have a fitted effect of over 75% in size
#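 G9a (20 nM) preincubated 15 min RT with compounds, then 500 nM biotinylated H3K9 peptide and 20 uM SAM added; 2 h RT reaction. Monomethyl-H3K9 product detected by AlphaScreen with anti-H3K9me1 antibody, streptavidin donor and anti-rabbit IgG acceptor beads.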
# JMJD2A Tudor: inhibitors of human JMJD2A Tudor domain; O75164; AlphaScreen JMJD2A-Tudor / H3K4me3 peptide binding; Potency, µM (titrated, usually from 114 µM), for inactives: at the highest dose activity change, negative = inhibition, hits mostly inhibitors; 4.4% of 390,000 active; AID 504339; note: % is set by controls: 0 for no effect and ±100 for the full control effect; nearly all actives have a fitted effect of over 50% in size
# PLK1 PBD block: blocks phosphopeptide binding to human PLK1 polo-box domain. Plk1 PBD binding of FITC phosphopeptide, fluorescence polarization. Potency, µM, inactives show max response, negative = inhibition, most hits filed as inhibitors. 2.8% of 360,000 active. AID 720504; note: series mostly up to about 57 µM; % is set by controls: 0 for no effect and ±100 for the full control effect; nearly all actives have a fitted effect of over 65% in size
# HP1b chromo inh: blocks HP1-beta chromodomain binding to methylated histone tails. P83916. AlphaScreen HP1-beta / biotin-H3K9me3 peptide binding. Potency, µM (top dose mostly 114 µM), without a hit: at the top dose activity change, negative = inhibition, usual class: inhibitors. 0.56% of 390,000 active. AID 540317; note: nearly all actives have a fitted effect of over 70% in size
#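 AlphaScreen: HP1-beta (50 nM) preformed 30 min with biotin-H3(1-18)K9me3 peptide (50 nM) in PBS pH 7.4, 0.01% Tween-20. Compound added for 30 min at RT, then streptavidin donor/nickel chelate acceptor beads (10 ug/mL) for 30 min.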
# TbPYK confirm: Trypanosoma brucei pyruvate kinase inhibition, cherry-pick confirmation; shares compounds with PLK1 PBD block; recombinant TbPYK, Kinase-Glo ATP luminescence; Potency, µM (titrated, usually from 76.9 µM), without a hit: top-dose activity change, negative = inhibition, hits mostly inhibitors; 67% of 890 active; AID 720569; note: % is set by controls: 0 for no effect and ±100 for the full control effect; nearly all actives have a fitted effect of over 70% in size
# TbPYK orthogonal: TbPYK inhibition, orthogonal confirmation; 62% of 890 active; AID 720584; Potency, µM (titrated, usually from 76.9 µM), for inactives: at the top dose activity change, negative = inhibition, usual class: inhibitors; shares compounds with PLK1 PBD block; recombinant TbPYK, ADP-Glo luminescence, 60 min; note: % is set by controls: 0 for no effect and ±100 for the full control effect; nearly all actives have a fitted effect of over 75% in size
# * = called active by the depositor; ? = inconclusive; . = not tested or not shown; ! = not active in a repeat; [ ] = dose if it differs, or a comment. Calls come from the whole dose curve; as a rule, active = well fitted curve in the direction sought with a large enough effect; inconclusive = small, poorly fitted or top-dose-only effect, or another doubt; inactive = no such curve, though single readings can be large; an effect the other way counts as inactive or inconclusive. Potency is the fitted concentration of half-maximal effect.
SMILES,BAZ2B block,ALOX12 inh,G9a block,JMJD2A Tudor,PLK1 PBD block,HP1b chromo inh,TbPYK confirm,TbPYK orthogonal
O=C(CSc1nc2ccccc2c(=O)n1-c1ccccc1)N1CCCCC1,.,-38%,.,.,.,.,.,.
COc1ccc(-c2ccc(C(=S)N3CCN(C(C)=O)CC3)o2)cc1,?,14µM*,6.3µM*,?,24µM*,?,22µM*,32µM*
N#CC1=C2SCN(Cc3ccccc3)CN2C(=O)CC1c1ccccc1F (stereo not drawn),-38%,.,1.8µM*,79µM*,17µM*,?,1.8µM*,1.6µM*
O=C(CSc1ccc(-c2ccco2)nn1)c1ccc(F)cc1,-34%,28µM*,40µM*,45µM*,?,?,25µM*,32µM*
Cc1cc(NC(=O)c2cc(-c3ccc[nH]3)n[nH]2)ccc1F,.,-16%,.,.,.,.,.,.
CCC1CCCCN1C(=O)c1nn(-c2ccc(OC)cc2)c(=O)c2c1c1ccccc1n2C (stereo not drawn),.,0%,12%[59 µM],-2%,.,48%,.,.
Cc1ccc(C(=O)C(C)n2cnc3c2c(=O)n(C)c(=O)n3C)cc1 (stereo not drawn),.,27%,.,.,.,.,.,.
Nc1ccc(-c2ccc(CO)o2)cc1,.,-7%,.,.,.,.,.,.
CCCCC1(C)OC(=O)C(=Cc2ccc(-c3ccc(Cl)c(C(=O)O)c3)o2)C(=O)O1 (stereo not drawn),-32%,-23%,.,-7%,4.2µM*,28%,16µM*,32µM*
Cn1c(=O)[nH]c(=O)c2c1nc(SCCN1CCCCC1)n2CCCc1ccccc1,-31%,5%,8.9µM*,?,2.4µM*,-10%,3.5µM*,4.5µM*
Cc1c(C(=O)N(Cc2nnc(-c3ccccc3Cl)o2)C2CC2)oc2ccccc12,4%,11%,30%[12.7 µM],-4%,1%,67%,.,.
Cc1nnc(N=c2ssnc2Cl)o1,?,3.2µM*,3%[0.501 µM],45µM*,1.7µM*,?,4.5µM*,5µM*
Cc1cc(C)cc(C(=O)N2CCN(CCc3ccccc3)CC2)c1,.,14%,.,.,.,.,.,.
CCCC(=O)Nc1nc2ccc(OCC)cc2s1,2%,-8%,-33%,-14%,-15%,23%,.,.
Cc1ccc2c(c1)C(c1ccccc1)N(C(=O)c1ccc(S(=O)(=O)N3CCCCC3)cc1)CC(=O)N2 (stereo not drawn),-18%,-27%,-29%[59 µM],-20%,.,7%,.,.
c1ccc(-c2nccc(-c3ccc(-n4cnc5ccccc54)cc3)n2)cc1,-11%,-35%,3%[12.7 µM],-18%[11.4 µM],-12%,56%,.,.
Cc1ccc2c(C)c(C(=O)N3CCCCC3CO)oc2c1C (stereo not drawn),-13%[57.1 µM],-2%,-9%,-23%,-12%,56%,.,.
CCOC(=O)CCCCC(=O)c1[nH]c(=O)[nH]c1C[n+]1ccccc1,-8%,.,?,.,.,.,.,.
CC(C)(C)c1ccc(CSc2nnc(-c3ccccn3)n2Cc2ccco2)cc1,?,0%,-5%[12.7 µM],-23%,-5%,21%,.,.
Cc1ccc(NNC(=O)c2sccc2Cl)c(C)c1,.,.,.,?,.,10%,.,.
COc1ccc(C(=O)Nc2cc3c(cc2C#N)OCO3)cc1S(=O)(=O)N1CCOCC1,.,-17%,.,.,.,.,.,.
Cc1ccc(NC(=O)NC(=O)CN2CCN(c3ccc(O)cc3)CC2)c(C)c1,?,?,7.9µM*,45µM*,-8%,71µM*,11µM*,5.6µM*
O=C(Nc1nc(-c2ccc(Oc3ccccc3)cc2)cs1)C1=COCCO1,-10%,?,-17%,-32%,-8%,4%,.,.
CCOC(=O)C=C(C(=O)OCC)C(=O)OCC,-3%,18%,13µM*,-7%,11µM*,?,4.5µM*,7.9µM*
O=C(Cn1ccc2ccccc21)Nc1ccc2c(c1)C(=O)N1CCC[C@H]1C(=O)N2,.,26%,.,.,.,.,.,.
SMILES,BAZ2B block,ALOX12 inh,G9a block,JMJD2A Tudor,PLK1 PBD block,HP1b chromo inh,TbPYK confirm,TbPYK orthogonal
C[C@@H]1CCCCO[C@H](CN(C)C(=O)Nc2cccc3ccccc23)[C@@H](C)CN([C@H](C)CO)C(=O)c2cc(N(C)C)ccc2O1,.,-30%,.,.,0%,.,3.5µM*,7.1µM*
COc1ccc(N2C(=O)/C(=C/c3cccs3)NC2=S)cc1,?,?,1.8µM*,79µM*,2.7µM*,?,8.9µM*,13µM*
Cc1ccc(SCC(=O)Nc2ccc3oc(-c4cccc(C)c4)nc3c2)cc1,-4%,?,-6%[59 µM],-8%,.,30%,.,.
CC(=O)C1=C(C)NC(SCC(N)=O)=C(C#N)C1CC(C)C (stereo not drawn),-15%,2%,7.1µM*,22µM*,-18%,-36%,7.1µM*,8.9µM*
CCOC(=O)c1c(NS(=O)(=O)c2ccc(Br)cc2)sc2c1CCC2,.,0%[57.4 µM],.,79µM*,21µM*,-16%,35µM*,?
COC(=O)C1=C(CCc2ccccc2)NC(=O)NC1c1ccc(C#N)cc1 (stereo not drawn),.,5%,.,-18%,-12%,35%,.,.
COc1cc(C(=S)N2CCOCC2)ccc1OC(=O)Cc1ccc(F)cc1,-8%,0%,?,-15%,-7%,6%,.,.
Cc1cc(NC(=O)CSc2nc3cc(Cl)ccc3c(=O)n2CC(C)C)no1,-5%,.,1%,.,.,.,.,.
Cc1ccsc1/C=N/Nc1nc(=O)[nH]nc1C,32µM*,-1%,4%,?,1%,30%,18µM*,8%
CCn1c(C)nc2cc(C(=O)NNC(=O)c3ccc(C)cc3)ccc21,9%,-5%,30%[2.33 µM],4%,2%,41%,?,?
CCc1c(C)sc(NC(=O)c2ccoc2C)c1C(N)=O,?,11µM*,7.1µM*,56µM*,2.7µM*,28µM*,14µM*,16µM*
O=C(O)c1cccc(N2C(=O)C=CC2=O)c1,.,-21%,.,.,12µM*,.,25µM*,35µM*
CCOc1ccc(CCNC(=O)C(O)c2ccccc2)cc1 (stereo not drawn),8%,0%,-3%,-17%[11.4 µM],-9%,45%,.,.
C[C@@H]1CCCCO[C@H](CN(C)Cc2ccc(Cl)c(Cl)c2)[C@@H](C)CN([C@H](C)CO)C(=O)c2cc(N(C)C)ccc2O1,.,-9%,.,.,-2%,.,6.3µM*,6.3µM*

# Bioassay records: PubChem, National Center for Advancing Translational Sciences (NCATS)
